Compound activity as filed in PubChem.
In the library only some 3.9% were active in any assay of this set; here they are far more common.
esBAF inh = SWI/SNF esBAF complex inhibition. mouse ES cells, Bmi1-luciferase knock-in reporter, 24 h; 100% = twice the neutral-well signal. reporter increase, % at 12.5 µM. actives 2% (n = 350,000). AID 602393; in the data active = activation above about 40%;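 also: a rise in the Bmi1 reporter signal indicates esBAF inhibition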
HSF1 inh = HSF1 inhibition; NIH3T3-HGL HSE-luciferase, MG132-induced, luminescence 8 h; stronger effect = lower value; activity change, negative = inhibition, % at 7.5 µM (by protocol); actives 0.77% (n = 300,000);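 active = more than half of replicate wells show activity change below -50%, luminescence cut by over half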;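 also: luciferase reports HSF-1 transcriptional activity via heat shock element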
Wnt bcat act = Wnt/beta-catenin pathway activation; activation, % at 9.35 µM; actives 1.2% (n = 300,000); AID 743398; Wnt/beta-catenin reporter cell assay, activator, plate reader; in the data active = activation above about 30%, passing the limit was not always enough
MITF act = MITF TRPM1 promoter activation in melanoma cells. SK-MEL-5 TRPM1-promoter luciferase, 24 h; % of positive control, neutral wells = 0. activation, % at 12.5 µM. actives 0.75% (n = 300,000);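 active = mean activation of at least 80% with every replicate also reaching 80%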
HSF1 activator = increases HSF-1 driven luciferase reporter signal. AID 504408. NIH3T3-HGL HSF-1 luciferase reporter, MG132, 8 h; 100% = twice DMSO control signal. actives 1.7% (n = 300,000). activation, % at 9 µM;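 active = mean replicate activation of at least 50% with a set share of replicates each reaching 50%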
A number is an active result.

How did CCCc1ccc(-c2cc(NC(=O)CSc3nnc(N)s3)n(-c3ccccc3)n2)cc1 do in these assays?
esBAF inh: inactive; HSF1 inh: inactive; Wnt bcat act: inactive; MITF act: inactive; HSF1 activator: 61

What do the screens show for `Clc1ccc(OCCCN2CCCCC2)c(Br)c1`?
esBAF inh: 22.6; HSF1 inh: inactive; Wnt bcat act: inactive; MITF act: inactive; HSF1 activator: inactive

How did COC(=O)c1sccc1N/N=C/c1ccc(OC)c(OC)c1OC do in these assays?
esBAF inh: 52; HSF1 inh: inactive; Wnt bcat act: inactive; MITF act: inactive; HSF1 activator: inactive

How did Cc1ccccc1NC(=S)NCC1CCN(C(C)c2ccccc2)C1 (configuration not stated) do in these assays?
esBAF inh: inactive; HSF1 inh: inactive; Wnt bcat act: 46; MITF act: inactive; HSF1 activator: inactive

How did C[C@@H]1CN([C@H](C)CO)C(=O)c2cc(NC(=O)Nc3ccc(C(F)(F)F)cc3)ccc2O[C@@H]1CN(C)S(C)(=O)=O do in these assays?
esBAF inh: inactive

How did CCCc1nnc(NC(=O)CS(=O)(=O)c2ccc(C)cc2)s1 do in these assays?
esBAF inh: inactive; HSF1 inh: inactive; Wnt bcat act: inactive; MITF act: inactive; HSF1 activator: inactive

How did CC(NC(=O)c1csc2ccccc12)C1CCCO1 (configuration not stated) do in these assays?
esBAF inh: inactive; HSF1 inh: inactive; MITF act: inactive; HSF1 activator: inactive

What do the screens show for `O=C(C1CCC(CNS(=O)(=O)c2cccc3cccnc23)CC1)N1CCCC1` (configuration not stated)?
esBAF inh: inactive; HSF1 inh: -86; Wnt bcat act: inactive; MITF act: inactive; HSF1 activator: inactive

What do the screens show for `O=S(=O)(Nc1nc2ccccc2nc1Nc1cccc(S(=O)(=O)N2CCCCC2)c1)c1ccccc1`?
HSF1 inh: inactive; Wnt bcat act: inactive; MITF act: inactive; HSF1 activator: 101

How did CCCNC(=O)N1[C@@H]2c3ccc(-c4cccc(OC)c4)c(=O)n3C[C@H]1[C@H](CO)[C@H]2C(=O)NCC do in these assays?
esBAF inh: inactive

How did Cc1ccc(-c2noc(/C=C/c3ccccc3)n2)cc1 do in these assays?
esBAF inh: 46; HSF1 inh: inactive; MITF act: inactive; HSF1 activator: 69

How did Cc1ccc(OCC(=O)O/N=C(\N)c2ccccn2)cc1C do in these assays?
HSF1 inh: inactive; Wnt bcat act: 38.7; HSF1 activator: 107.8

What do the screens show for `CC(C)c1ccc(/C=N/N2CCN(c3ccccn3)CC2)cc1`?
HSF1 inh: inactive; Wnt bcat act: inactive; HSF1 activator: inactive

What do the screens show for `CCOC(=O)CSc1nc2ccccc2c(=O)n1NC(=O)c1ccccc1`?
esBAF inh: inactive; HSF1 inh: inactive; Wnt bcat act: 38; MITF act: inactive; HSF1 activator: inactive

Results for O=C(Nc1cc(Cl)cc(Cl)c1)c1cnn2cccnc12 ?
HSF1 inh: inactive; Wnt bcat act: inactive; MITF act: inactive; HSF1 activator: inactive

Results for CC1C(=O)NN=C1C(=O)N/N=C\C(Br)=C\c1ccccc1 (configuration not stated) ?
HSF1 inh: inactive; Wnt bcat act: inactive; MITF act: inactive; HSF1 activator: 213

Results for O=C(NCC[C@H]1CC[C@H](NS(=O)(=O)Cc2ccccc2)[C@H](CO)O1)C1CCCCC1 ?
esBAF inh: inactive

Results for Cc1cccc(-n2c(O)c(C=NCc3ccccn3)c3ccccc3c2=O)c1 ?
esBAF inh: inactive; HSF1 inh: inactive; Wnt bcat act: inactive; MITF act: inactive; HSF1 activator: inactive

What do the screens show for `O=C(NC(=S)NC12CC3CC(CC(C3)C1)C2)c1ccc(F)cc1`?
esBAF inh: 58.0; Wnt bcat act: inactive

Results for COc1ccccc1/C=C/C=N/NC(=O)c1ccccn1 ?
HSF1 inh: inactive; Wnt bcat act: inactive; MITF act: 96.5; HSF1 activator: inactive

What do the screens show for `COC(=O)/C(=C\C(=O)c1ccccc1)Nc1ccc(OC)cc1`?
HSF1 inh: inactive; Wnt bcat act: inactive; HSF1 activator: 51

Results for CN(C)C(=O)C[C@H]1C[C@@H]2c3cc(NC(=O)CC4CC4)ccc3O[C@@H]2[C@H](CO)O1 ?
esBAF inh: inactive

Results for CCn1c(=O)n(CC)c2cc(N3CCCC3)c(NC(=O)c3ccc(OC)c(Br)c3)cc21 ?
esBAF inh: inactive; HSF1 inh: -71; Wnt bcat act: inactive; MITF act: inactive; HSF1 activator: inactive

How did Cn1c(SCc2ccc(F)cc2)nnc1-c1ccccn1 do in these assays?
esBAF inh: 41; HSF1 inh: inactive; Wnt bcat act: 43; MITF act: inactive; HSF1 activator: inactive

Results for C[C@@H]1CCCCO[C@H](CN(C)Cc2ccc3c(c2)OCO3)[C@H](C)CN([C@@H](C)CO)C(=O)c2cc(NC(=O)Cc3ccccc3)ccc2O1 ?
esBAF inh: inactive

What do the screens show for `COc1ccc(N/C=C/C(=O)c2ccc(Cl)cc2)cc1`?
HSF1 inh: inactive; MITF act: 106; HSF1 activator: inactive

Results for CCCC#Cc1cnc2c(c1)C(=O)N([C@H](C)CO)C[C@@H](C)[C@H](CN(C)C(=O)Nc1ccccc1F)O2 ?
esBAF inh: inactive

How did Cc1ccc(NN2C(=O)C=C(c3ccc(Cl)cc3)C2=O)cc1 do in these assays?
HSF1 inh: inactive; MITF act: inactive; HSF1 activator: 60

How did O=C1N/C(=C/c2ccc(N3CCCC3)cc2)C(=O)N1c1ccccc1 do in these assays?
HSF1 inh: inactive; Wnt bcat act: inactive; MITF act: inactive; HSF1 activator: inactive

How did O=C(Nc1ccc2c(c1)OCCO2)C1CC1c1ccccc1 (configuration not stated) do in these assays?
HSF1 inh: inactive; Wnt bcat act: inactive; MITF act: inactive; HSF1 activator: inactive

What do the screens show for `COc1ccc(NC(=O)N(C)C[C@@H]2OCCCC[C@H](C)Oc3ccc(NS(=O)(=O)c4cn(C)cn4)cc3C(=O)N([C@H](C)CO)C[C@@H]2C)cc1`?
esBAF inh: inactive

What do the screens show for `O=C(N[C@@H]1C=C[C@H](CC(=O)N2CCOCC2)O[C@H]1CO)c1ccc2c(c1)OCO2`?
esBAF inh: inactive

How did Clc1ccc(-c2noc(/C=C/c3ccccc3)n2)cc1 do in these assays?
esBAF inh: inactive; HSF1 inh: inactive; Wnt bcat act: inactive; HSF1 activator: inactive

What do the screens show for `CN(C)c1ccc(/C=C/c2ccncc2)cc1`?
esBAF inh: inactive; Wnt bcat act: 43; MITF act: inactive

What do the screens show for `CCOC(=O)c1cn[nH]c1C(F)(F)F`?
HSF1 inh: inactive; Wnt bcat act: inactive; HSF1 activator: 56.9

What do the screens show for `COc1cc([N+](=O)[O-])cc(/C=N/NC(=O)c2ccc(NC(=O)c3ccc(C)cc3)cc2)c1O`?
esBAF inh: inactive; HSF1 inh: -58; Wnt bcat act: inactive; MITF act: inactive; HSF1 activator: inactive

Results for Cc1cc(C)nc(Nc2ccc(O)cc2)n1 ?
esBAF inh: inactive; HSF1 inh: inactive; Wnt bcat act: inactive; MITF act: inactive; HSF1 activator: inactive
